Here are results for 40 compounds from PubChem BioAssay.

PEG-3, sequence (Q6IN02 whole entry, looked up): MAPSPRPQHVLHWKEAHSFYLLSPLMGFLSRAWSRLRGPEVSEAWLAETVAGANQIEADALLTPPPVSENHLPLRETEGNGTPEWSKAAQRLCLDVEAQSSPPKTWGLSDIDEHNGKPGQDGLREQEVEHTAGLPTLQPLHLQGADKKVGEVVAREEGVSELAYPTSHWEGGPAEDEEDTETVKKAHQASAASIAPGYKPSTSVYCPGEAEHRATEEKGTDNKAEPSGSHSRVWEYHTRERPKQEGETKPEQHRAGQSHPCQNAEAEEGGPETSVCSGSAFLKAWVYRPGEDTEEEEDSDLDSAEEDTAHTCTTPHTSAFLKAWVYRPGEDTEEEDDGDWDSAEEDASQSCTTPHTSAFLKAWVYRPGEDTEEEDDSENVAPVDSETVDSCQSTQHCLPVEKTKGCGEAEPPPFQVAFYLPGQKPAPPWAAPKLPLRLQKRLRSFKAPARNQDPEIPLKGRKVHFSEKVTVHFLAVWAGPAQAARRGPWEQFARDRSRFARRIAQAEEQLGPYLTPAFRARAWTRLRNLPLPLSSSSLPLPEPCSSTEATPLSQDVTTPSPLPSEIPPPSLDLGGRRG

This assay has as its target PEG-3 (UniProt Q6IN02). Description: Peg3 promoter luciferase inhibitors, potency, dose response, cell-based, HeLa, CREF/GAPDH counter-screen panel (AID 624167). As to conditions: CREF/GAPDH counter-screens; HeLa PEG-Prom luciferase reporter, overnight, run 2, dose range 1, at 100 µM (top of the series) unless noted. For orientation: Counterscreens check selectivity or assay interference.
In general, inhibition refers to the change of the read-out against control, counted positive when it falls. With `O=C(C=Cc1ccccn1)c1ccccc1`, the inhibition is 101%.

As to `CCc1ccc2c(c1)Sc1ccccc1CC2N1CCN(C)CC1` (stereo not given), the inhibition was determined as 102%.

For `Cc1ccc2nc(N(CCCN(C)C)C(=O)c3ccc4c(c3)CCCC4)sc2c1`, the inhibition came out at 101%.

`OCCN1CCN(C2CCC(c3ccc(F)cc3)c3ccc(F)cc32)CC1` (stereo not given): the inhibition turned out to be 101%.

As to `COc1ccc2nc3n(c(=O)c2c1)-c1cc2ccccc2cc1C(=O)NC3Cc1ccc(O)cc1` (stereo not given), the inhibition amounted to 98.8%.

Regarding `COC(=O)c1cc(=O)n(Cc2ccco2)c(=Nc2ccc(F)cc2)s1`, the inhibition stood at 102%.

Consider `O=C1C(Cl)=C(Nc2ccc(O)cc2)C(=O)c2ccccc21`, for which the inhibition was found to be 101%.

As for `O=C(c1ccco1)N1CCN(c2ncnc3c2[nH]c2ccc(Br)cc23)CC1`, the inhibition was found to be 98.2%.

On to `C/C(=N\N=C(N)N)c1ccc(Cl)c(Cl)c1`, for which the inhibition is 101%.

Turning to `CCc1ccc(O)c(CNCCNCc2cc(CC)ccc2O)c1`, the inhibition came to 101%.

As to `CC1=NN(c2cccc(C(=O)O)c2)C(=O)/C1=C\C=C/c1ccccc1`, the inhibition is 99.5% [run 2, dose range 1, at 50 µM].

Consider `COC(=O)c1ccc(CNC(=O)Cn2cnc3c(NCc4ccccc4)ncnc32)cc1`, for which the inhibition came to 74.3%.

As to `CCN(Cc1ccccc1)S(=O)(=O)c1ccc(C(=O)N(CCCN(C)C)c2nc3cc4c(cc3s2)OCO4)cc1`, the inhibition came out at 101%.

In the case of `Cc1ccc2[nH]c(=O)c(C3C(C#N)=C(N)Oc4c3ccc3cccnc43)cc2c1` (stereo not given), the inhibition was found to be 98.6%.

For the compound `CC(C)n1cc(CN2CCC(C(=O)Nc3cccc(-c4cccc(Cl)c4)c3)CC2)cn1`, the inhibition was 101%.

On to `CCOC(=O)c1ccc2ncc(C(=O)OCC)c(NCCN(C)C)c2c1`, for which the inhibition was 77.3%.

As for `CCCCCc1ccc(OCCCC[n+]2cccc(C)c2)c(CCCCC)c1`, the inhibition was 101%.

For the compound `CCOC(=O)c1c(NC(C)=O)sc2c(OCC(O)CNC(C)(C)C)c(Br)ccc12` (stereo not given), the inhibition amounted to 93.7%.

Take `COc1ccc(NS(=O)(=O)c2ccc3ccccc3c2)c2ncccc12`: the inhibition was found to be 73.1%.

For the compound `CC(C)CC(N)c1csc(NC(=O)Nc2ccccc2C(C)(C)C)n1` (stereo not given), the inhibition worked out at 101%.

Turning to `COc1cc(-c2cc(C(=O)Nc3cc(S(=O)(=O)N4CCOCC4)ccc3C)c3ccccc3n2)cc(OC)c1OC`, the inhibition was found to be 61.8%.

In the case of `COC(=O)C1=C(C(=O)OC)C(C(=O)OC)C(C(=O)OC)C(C(=O)OC)(C(=O)OC)C(C(=O)OC)=C1C(=O)OC` (stereo not given), the inhibition was 101%.

With `Cc1ccc(S(=O)(=O)N(C)C)cc1NC(=O)c1cncc(Br)c1`, the inhibition stood at 83.7%.

Take `Cc1cc(Sc2ncnc(N)c2[N+](=O)[O-])ncn1`: the inhibition came to 102%.

Turning to `O=S(=O)(NC1CC(NS(=O)(=O)OCC(Cl)(Cl)Cl)C2CCCCC12)OCC(Cl)(Cl)Cl` (stereo not given), the inhibition worked out at 99.2%.

For `COc1cccc(NC(=O)Nc2cccc(C(=O)O)c2)c1`, the inhibition was 81.3%.

On to `COc1cccc(C(=O)O/N=C(\N)c2ccccn2)c1`, for which the inhibition is 95.8%.

As for `O=c1c2c3c(sc2nc(N2CCNCC2)n1CCc1ccccc1)CCCCC3`, the inhibition is 101%.

As to `Cc1cc(-n2c(SCC(=O)Nc3ccc(F)c(F)c3)nc3n[nH]c(C)c3c2=N)ccc1Cl`, the inhibition worked out at 95.3%.

In the case of `Cc1cccc(N=C2Sc3nc4c(C)c(C)ccc4cc3CN2CCN2CCOCC2)c1`, the inhibition was 93.7%.

In the case of `O=C1c2ccccc2C(=O)C12OC2c1ccc(Cl)cc1Cl` (stereo not given), the inhibition turned out to be 102%.

Turning to `Nc1c(C(=O)Nc2cccc(C(=O)O)c2)sc2nc3c(cc12)CCCC3`, the inhibition was determined as 77.5%.

Regarding `COc1ccc(NC(=O)N(C)[C@H]2C[C@H]3c4[nH]c5ccc(-c6cccc(C)c6)cc5c4CCN3C[C@H]2[C@H](C)O)cc1`, the inhibition came out at 97.1%.

With `C[C@@]12C(=O)Nc3cc(Cl)ccc3C(=O)N1[C@H]1c3cc(Cl)ccc3OC[C@@H]1[C@@H]2c1ccccc1`, the inhibition came out at 36.4%.

Take `Cc1ccc(C)c(CN2CCC(CNC(=O)Nc3ccc(F)c(Cl)c3)CC2)c1`: the inhibition turned out to be 101%.

With `COc1ccc(-c2ccc3[nH]c4c(c3c2)CCN2C[C@@H]([C@H](C)O)[C@@H](N(C)C(=O)Nc3cc(Cl)cc(Cl)c3)C[C@@H]42)cc1`, the inhibition was found to be 96.5%.

In the case of `C=CCN=C1NN=C(c2cc(C)n(CC=C)c2C)CS1`, the inhibition worked out at 97.6%.

Turning to `NC(c1csc(Nc2nccc(C(F)(F)F)n2)n1)C1CCCCC1` (stereo not given), the inhibition came to 99.1%.

With `Cc1ccc(NCCN(C)C)c2c(=O)c3cc(O)ccc3sc12`, the inhibition came out at 102%.

In the case of `CN1CCC(N(C)C(=O)/C=C/c2cn(-c3ccccc3)nc2-c2cccs2)CC1`, the inhibition came to 102%.
